Assay in all cases: yeast three-hybrid, YBZ-1, SC-Leu-His + 0.5 mM 3-AT, 4 days
Settings in all cases: tags: N-Gal4 AD-HA kept; label: inside an RPR1-promoter hybrid RNA with tandem MS2 sites; ssRNA

Assay [1] addresses PUM1 PUF domain R1-KFR (Homo sapiens, UniProt Q14671 828-1176, S863K;R864F;Q867R). The procedure, abridged:
(§1)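 The interaction score is the logarithmic change in variant frequency from input to selection. It uses log2, with a pseudocount of 1 for absent variants, and frequencies came from PCR-amplified, Illumina-sequenced repeat regions. The libraries were Pumilio-1 PUF domains randomized at the three base-contacting residues per repeat, co-expressed with matching RNA elements in strain YBZ-1 (LexA–MS2 coat fusion, HIS3 reporter). Plating lasted four days on SC-Leu (input) or SC-Leu-His + 0.5 mM 3-AT (selection).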

The target of assay [2] is PUM1 PUF domain R5-RNE (Homo sapiens, UniProt Q14671 828-1176, C1007R;R1008N;Q1011E). In short, it runs like this: as §1
Assay [3] deals with PUM1 PUF domain R2-LWS (Homo sapiens, UniProt Q14671 828-1176, N899L;Y900W;Q903S). In short, it runs like this:
as §1

For assay [4], the target named is PUM1 PUF domain R7-QTR (Homo sapiens, UniProt Q14671 828-1176, S1079Q;N1080T;E1083R). In short, it runs like this: as §1
Assay [5] addresses PUM1 PUF domain R8-RWG (Homo sapiens, UniProt Q14671 828-1176, N1122R;Y1123W;Q1126G). In short, it runs like this: as §1
Assay [6] addresses PUM1 PUF domain R8-CHP (Homo sapiens, UniProt Q14671 828-1176, N1122C;Y1123H;Q1126P). The procedure, abridged: as §1
The target in assay [7] is PUM1 PUF domain R4-ERC (Homo sapiens, UniProt Q14671 828-1176, N971E;H972R;Q975C). In short, it runs like this: as §1
In assay [8] the target is PUM1 PUF domain R3-CPG (Homo sapiens, UniProt Q14671 828-1176, R936P;Q939G). The procedure, abridged:
as §1

For assay [9], the target named is PUM1 PUF domain R8-RQR (Homo sapiens, UniProt Q14671 828-1176, N1122R;Y1123Q;Q1126R). The procedure, abridged:
as §1

For assay [10], the target named is PUM1 PUF domain R1-TVR (Homo sapiens, UniProt Q14671 828-1176, S863T;R864V;Q867R). The procedure, abridged:
as §1

As for “GGCUAGAACUAGUGGAUCCCCCGGCGCCCGGCGGCUCGAGCCCGGGUAAGUGUAAAUUGUCUGCAUGCCGCCGGGCGCCAUGCCUGCAGGUCGACUCUAGAAAACAUG”, the binding signal in [1] is 3.96 log2 enrichment (interaction score).

In the case of “GGCUAGAACUAGUGGAUCCCCCGGCGCCCGGCGGCUCGAGCCCGGGUAAGUGUCAAUAGUCUGCAUGCCGCCGGGCGCCAUGCCUGCAGGUCGACUCUAGAAAACAUG”, in assay [2], the binding signal is 2.14 log2 enrichment (interaction score).

With “GGCUAGAACUAGUGGAUCCCCCGGCGCCCGGCGGCUCGAGCCCGGGUAAGUGUUAAUAGUCUGCAUGCCGCCGGGCGCCAUGCCUGCAGGUCGACUCUAGAAAACAUG”, the binding signal in [2] is 3.73 log2 enrichment (interaction score).

Regarding “GGCUAGAACUAGUGGAUCCCCCGGCGCCCGGCGGCUCGAGCCCGGGUAAGUGUAAAGAGUCUGCAUGCCGCCGGGCGCCAUGCCUGCAGGUCGACUCUAGAAAACAUG”, the binding signal in assay [3] is 4.16 log2 enrichment (interaction score).

With “GGCUAGAACUAGUGGAUCCCCCGGCGCCCGGCGGCUCGAGCCCGGGUAAGUUUAAAUAGUCUGCAUGCCGCCGGGCGCCAUGCCUGCAGGUCGACUCUAGAAAACAUG”, the binding signal in assay [4] is 2.39 log2 enrichment (interaction score).

“GGCUAGAACUAGUGGAUCCCCCGGCGCCCGGCGGCUCGAGCCCGGGUAAGUGUAAAUAGUCUGCAUGCCGCCGGGCGCCAUGCCUGCAGGUCGACUCUAGAAAACAUG”: the binding signal in assay [3] is 2.23 log2 enrichment (interaction score); in assay [5] it was 5.92 log2 enrichment (interaction score); in [6], 0.7 log2 enrichment (interaction score); in assay [7] it was 4.37 log2 enrichment (interaction score); in assay [8] it was 2.95 log2 enrichment (interaction score); in assay [9], 0.6 log2 enrichment (interaction score).

As for “GGCUAGAACUAGUGGAUCCCCCGGCGCCCGGCGGCUCGAGCCCGGGUAAGUGUACAUAGUCUGCAUGCCGCCGGGCGCCAUGCCUGCAGGUCGACUCUAGAAAACAUG”, in assay [7], the binding signal is 0.16 log2 enrichment (interaction score).

As to “GGCUAGAACUAGUGGAUCCCCCGGCGCCCGGCGGCUCGAGCCCGGGUAAGUGUAAAUCGUCUGCAUGCCGCCGGGCGCCAUGCCUGCAGGUCGACUCUAGAAAACAUG”, the binding signal in assay [10] was 3.55 log2 enrichment (interaction score).

Regarding “GGCUAGAACUAGUGGAUCCCCCGGCGCCCGGCGGCUCGAGCCCGGGUAAGCGUAAAUAGUCUGCAUGCCGCCGGGCGCCAUGCCUGCAGGUCGACUCUAGAAAACAUG”, the values for the binding signal in assay [5], in [6] and in assay [9] were 6.94 log2 enrichment (interaction score), 2.6 log2 enrichment (interaction score) and 3.05 log2 enrichment (interaction score), respectively.

Consider “GGCUAGAACUAGUGGAUCCCCCGGCGCCCGGCGGCUCGAGCCCGGGUAAGUGUAAAAAGUCUGCAUGCCGCCGGGCGCCAUGCCUGCAGGUCGACUCUAGAAAACAUG”, for which the binding signal in [3] is 7.72 log2 enrichment (interaction score).

For the origin of these results see paper PMC8384837, “Expanding the binding specificity for RNA recognition by a PUF domain”.
